From PubChem BioAssay AID2685 (National Center for Advancing Translational Sciences (NCATS), 2010)
In all, about 320,000 compounds went through this assay and about 2,100 (0.66%) were called active. Inconclusive results (about 53%) are left out. Calls follow the shape of the dose curve; as a rule, active = well fitted inhibition curve with a large enough effect in the signal ratio, with a control signal flat (not every such curve was filed as active); inconclusive = small, poorly fitted or top-dose-only effect, or effect the other way, or a change in a side signal; inactive = flat fitted curve, though single readings scatter; the % refers to the signal ratio. The list comes from a sample in which actives are over-represented; it also holds similar structures and randomly drawn compounds.

experiment: qHTS Assay for Lipid Storage Modulators in Drosophila S3 Cells; conditions: BODIPY lipid droplet fluorescence, 18-24 h, cells fed with added oleic acid; cell number change: measured here: cell count max response; series mostly up to 46.1 µM; lipid storage change, negative = inhibition: at the top concentration;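 as to cell number change: cells counted by Cell Tracker Red CMTPX staining in the red channel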; as to lipid storage change, negative = inhibition: % is scaled to controls: 0 for no effect and ±100 for the full control effect
Summary of the method: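 Drosophila S3 cells loaded with oleic acid (400 uM, as added) and compounds at several concentrations; lipid droplets imaged by 488-nm laser-scanning cytometry, 500–530 nm intensity and object ratio to cell channel. Percent activity normalized to 20 uM Triacsin C.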
Potency is read from the fitted curve at half-maximal effect.

Compound | lipid storage change, negative = inhibition | cell number change | outcome | Potency
Cc1cccc(C)c1NC(=O)C(C)N1CCCC1 (centres undefined) | -11.2% (inactive) | 0.595% | – | –
O=[N+]([O-])c1ccc(N2CCCC2)nc1N1CCCC1 | -1.16% (inactive) | 16.9% | – | –
O=C(CCl)N(C/C=C/c1ccccc1)c1ccc2c(c1)OCCO2 | 8.7% (inactive) | – | – | –
COc1ccccc1NC(=O)Nc1c(C)nn(C)c1C | 4.48% (inactive) | 22.1% | – | –
O=C(NC1CCN(C(=O)Nc2ccc(F)cc2)CC1)c1ccccc1F | – | – | – | 6.51 µM (active)
O=C1Nc2ccccc2C1(O)Cc1ccncc1 (centres undefined) | – | 1.32% | – | 13 µM (active)
O=C(Nc1ccc(S(=O)(=O)N2CCCCC2)cc1)c1ccc(CN2CCc3ccccc3C2)cc1 | – | -10.9% | – | 18.4 µM (active)
Cc1ccc(-n2c(SCC(=O)O)nc3sc4c(c3c2=O)CCCC4)cc1 | – | 9.08% | inactive | –
CCOC(=O)c1ccc(NC(=S)NNC(=O)c2cc(-c3cccnc3)nc3ccccc23)cc1 | -22.8% (inactive) | -10.9% | – | –
CCOc1ccccc1CNC(=O)CCCn1ncn2c(cc3occc32)c1=O | – | -5.42% | – | 29.1 µM (active)
CN(C)CCN(Cc1ccccc1)S(=O)(=O)c1ccc(-c2ccc(=O)[nH]n2)s1 | – | – | inactive | –
NC(=NCc1ccco1)NC(=O)c1ccccc1 | – | 21.8% | – | 20.6 µM (active)
O=C(OCCOCCN=C1NS(=O)(=O)c2ccccc21)c1ccncc1 | -5.87% (inactive) | 0.489% | – | –
COc1cccc(C(=O)NCCS(=O)(=O)N2CC(C)CC(C)C2)c1 (centres undefined) | 27% (inactive) | 28.7% | – | –
S=C(NCc1cccc(Cl)c1)NCc1ccco1 | -19.9% (inactive) | 29.3% | – | –
CC(C)NC(=O)c1ccc2c(c1)N(CC(=O)NC1CCCCC1)C(=O)C(C)(C)O2 | -6.03% (inactive) | 19% | – | –
O=C1[C@@H]2[C@H](C(=O)N1n1cnnc1)[C@H]1C=C[C@@H]2C1 | 6.88% (inactive) | 1.74% | – | –
O=C(CCC(=O)N1CCOc2ccccc21)Nc1cc(F)ccc1F | -28.3% (inactive) | -2.02% | – | –
CCOc1ccc(N(CC(=O)N2CCCCCC2)S(C)(=O)=O)cc1 | – | – | inactive | –
COc1cc(CC(=O)OCC(=O)NC2CCCCC2C)cc(OC)c1OC (centres undefined) | 8.4% (inactive) | -2.51% | – | –
Cn1c(-c2ccc(F)cc2)cnc1NCc1ccc(F)cc1F | -14.7% (inactive) | 25.6% | – | –
O=C(NC1CCCc2ccccc21)c1ccccc1 (centres undefined) | 21.6% (inactive) | 96.9% | – | –
CC(=O)N/N=C(\C)CC(=O)Nc1cccc(C(F)(F)F)c1 | -3.97% (inactive) | 5.44% | – | –

Compound | lipid storage change, negative = inhibition | cell number change | outcome | Potency
COC(C(=O)Nc1ccnn1C1CCN(Cc2nccs2)CC1)c1ccccc1 (centres undefined) | – | -27.2% | – | 18.4 µM (active)
CCC(C(=O)NC1CCCCC1)n1c(SCc2cccc(C)c2)nc2ccncc21 (centres undefined) | 19.5% (inactive) | -1.51% | – | –
O=C(COC(=O)CC12CC3CC(CC(Br)(C3)C1)C2)NC(=O)NCc1ccco1 | -0.115% (inactive) | -9.1% | – | –
CSc1nsc(SCC(=O)Nc2ccc(OC(C)=O)cc2)n1 | 1.8% [at 9.22 µM] (inactive) | -8.58% | – | –
Cn1c(SCC(=O)NCc2ccco2)nnc1-c1ccc(S(=O)(=O)N2CCOCC2)cc1 | – | -9.46% | – | 5.8 µM (active)
Cc1ccc2nc(/C(C#N)=C\c3ccc([N+](=O)[O-])o3)[nH]c2c1 | – | -22.5% | – | 6.51 µM (active)
CC1NC(=O)c2ccccc2-n2c1nc1cc(F)ccc1c2=O (centres undefined) | -24.4% (inactive) | 0.361% | – | –
Cc1cc(N2CCCCC2)nc2c(C)cccc12 | 9.06% (inactive) | 3.12% | – | –
Cc1cccc(-c2nc(CN3CCCC(C(=O)NC4CCCCCC4)C3)c(C)o2)c1 (centres undefined) | – | 2.33% | inactive | –
COc1ccccc1CNS(=O)(=O)c1c(C)[nH]c(C)c1C(=O)N1CCCC1 | – | – | inactive | –
COc1ccc(NC(=O)[C@@H](NC(=O)c2ccccc2)C(C)C)cc1S(=O)(=O)N1CCCCC1 | -1.46% (inactive) | -2.25% | – | –
COc1cc(NS(=O)(=O)c2ccc(NC(=S)NC(=O)c3ccco3)cc2)nc(OC)n1 | -13.8% (inactive) | -18.5% | – | –
O=C(COc1ccc(S(=O)(=O)N2CCOCC2)cc1)Nc1ccccc1Cl | – | 7.69% | – | 1.84 µM (active)
COc1cc2c(cc1OC)C(=O)N1[C@H]3c4cc(Cl)ccc4OC[C@@H]3[C@H](c3ccccc3)[C@]1(C)C(=O)N2 | – | -5.54% | – | 2.06 µM (active)
COc1cc(OC)c(C(=O)Nc2ccc(S(=O)(=O)N3CCCCC3)cc2)cc1OC | – | 2.89% | – | 6.51 µM (active)
O=C(Nc1nnc(S(=O)(=O)N2CCCCCC2)s1)c1cccc(Br)c1 | -11.2% (inactive) | 16.5% | – | –
CC(CNC(=O)CN1C(=O)c2cccnc2Oc2ccc(Cl)cc21)c1ccccc1 (centres undefined) | – | -20.3% | – | 20.6 µM (active)
Cc1ccc(NS(=O)(=O)c2ccc3c(c2)oc(=O)n3C)cc1C | 4.4% (inactive) | 5.19% | – | –
Cc1cccc(OCCC(=O)OCC(=O)N2CCc3ccccc32)c1 | – | 16.2% | inactive | –
COc1ccccc1-c1nnc(SCC(=O)Nc2ccc(S(N)(=O)=O)cc2)n1N | -0.686% (inactive) | 6.66% | – | –
Cc1cc(C)n(C(=O)CCCC(=O)n2nc(C)cc2C)n1 | 9.69% (inactive) | -1.02% | – | –
O=C(CCN1C(=O)/C(=C\c2ccccc2)SC1=S)N1CCCCC1 | -17.1% (inactive) | 9.57% | – | –
O=C(CSc1ccc2nnc(-c3cccnc3)n2n1)Nc1ccccc1 | – | 8.38% | – | 0.411 µM (active)

Compound | lipid storage change, negative = inhibition | cell number change | outcome | Potency
C=CCNC(=O)c1ccc(N(Cc2ccccc2)S(C)(=O)=O)cc1 | -16.3% (inactive) | -6.36% | – | –
CN(C(=O)c1ccc(S(=O)(=O)N2CCCC2)cc1)C1CCCCC1 | 0.283% (inactive) | -9.06% | – | –
Cc1nnc(SCC(=O)NNC(=O)c2ccccc2)n1-c1ccccc1 | – | – | inactive | –
CC1Cc2cc(/C(O)=C3/C(=O)C(=O)N(CC4CCCO4)C3c3ccco3)ccc2O1 (centres undefined) | 8.54% (inactive) | 9.06% | – | –
COc1ccc2[nH]cc(CCNS(=O)(=O)c3ccc(F)cc3)c2c1 | -4.21% (inactive) | -14.3% | – | –
CCc1cccc(NC(=O)NC(=O)Cn2nnc(C(=O)OC)c2C(=O)OC)c1 | 23.6% (inactive) | 1.8% | – | –
CCOCCCN1CN(S(=O)(=O)c2ccc(Cl)cc2)c2nc3ccccc3nc21 | 14.5% (inactive) | -11.9% | – | –
CCN(CC)c1ccc(/C=C(\C#N)C(N)=S)cc1 | -22% (inactive) | -2.75% | – | –
CC(=O)c1cccc(OCC(=O)Nc2cc(S(=O)(=O)N3CCOCC3)ccc2N2CCCC2)c1 | – | -28.5% | inactive | –
O=C(CSCC(=O)NCc1ccco1)NCc1ccco1 | – | 16.7% | – | 6.51 µM (active)
O=C(NCC(=O)N1CCN(c2ccccc2F)CC1)c1ccc(Br)o1 | – | – | inactive | –
CC(=O)c1ccc(OCc2cc(C(=O)N(C)Cc3cc(C)no3)no2)cc1 | – | -2.95% | inactive | –
Cc1cc(C)c(Nc2ncnc(N)n2)c(C)c1 | 6.89% (inactive) | -1.29% | – | –
Cc1cccn2c(=O)c3cc(C(=O)NCCCN4CCOCC4)n(C)c3nc12 | – | – | inactive | –
FC(F)(F)c1cccc(-c2ccn3ncnc3n2)c1 | 8.44% (inactive) | 16.1% | – | –
CCN(c1ccccc1)S(=O)(=O)c1cc2c(cc1C)n(C)c(=O)c(=O)n2C | – | -9.51% | – | 8.2 µM (active)
CSc1nnc(N2C(=O)C(O)=C(C(=O)c3ccco3)C2c2cccc(Cl)c2)s1 (centres undefined) | -16.9% (inactive) | – | – | –
Cc1ccc(-c2nnc(SCC#N)n2N)cc1 | 10.1% (inactive) | 6.27% | – | –
O=C(c1cc(=O)c2cc(Cl)ccc2o1)N1CCN(Cc2ccccc2)CC1 | 11.7% (inactive) | 10.7% | – | –
Cc1cccc(C(=O)NC2CCCCCCC2)c1 | 6.47% (inactive) | 5.98% | – | –
COc1ccc(-c2ccc3ccccc3n2)cc1 | – | -4.92% | inactive | –
Cc1nn(Cc2ccccc2Cl)c(C)c1NC(=O)CCCn1nc(C)c([N+](=O)[O-])c1C | 8.88% (inactive) | -4.35% | – | –
C/C(=N\NC(=O)c1ccc(F)cc1)c1cccc(NC(=O)c2cccc(F)c2)c1 | -24.1% (inactive) | 11.9% | – | –

Compound | lipid storage change, negative = inhibition | cell number change | outcome | Potency
O=C1Nc2c(c(=O)[nH]c(=O)n2-c2ccccc2F)C(C(F)(F)F)(C(F)(F)F)N1 | -3.91% (inactive) | 12.5% | – | –
O=C(NC(Cc1ccccc1)C(=O)O)/C(=C/c1ccco1)NC(=O)c1cccc([N+](=O)[O-])c1 (centres undefined) | -3.12% (inactive) | -0.0963% | – | –
O=C(CSc1ccc(-c2ccccn2)nn1)NCc1ccccc1 | 0.589% (inactive) | 3.17% | – | –
Cc1ccc(S(=O)(=O)N(C)C)cc1NC(=O)COC(=O)c1ccc2c(c1)OCCO2 | -4.06% (inactive) | -1.35% | – | –
Clc1ccc(-c2noc(CCCOc3ccccc3)n2)cc1 | 16.5% (inactive) | -10.9% | – | –
O=C(COc1cccc(-n2cnnn2)c1)Nc1ccccc1 | -13.1% (inactive) | -12.3% | – | –
Cc1ccc(S(=O)(=O)NNC(=O)CCC(=O)Nc2ccccc2)cc1 | -16.6% (inactive) | 20.4% | – | –
CCOCCCNCc1c(Cl)cccc1Cl | 1.39% (inactive) | 5.68% | – | –
COCCNC(=O)c1onc(CSc2nc3ccccc3[nH]2)c1C(=O)NCCOC | – | -7.78% | inactive | –
CC(C)=CC(O)C/C(C)=C/COc1ccc2ccc(=O)oc2c1 (centres undefined) | 5.31% (inactive) | -2.96% | – | –
COc1ccc(-c2noc(CSc3nc4ccccc4c(=O)n3-c3ccc(C)cc3)n2)cc1 | -0.476% (inactive) | 13.3% | – | –
Cc1ccccc1NC(=O)COC(=O)c1ccc(S(C)(=O)=O)c([N+](=O)[O-])c1 | – | -15.7% | – | 25.9 µM (active)
O=C1NC2(CCCCCCC2)C(=O)N1Cc1ccc(F)cc1 | – | 7.12% | inactive | –
COc1ccc(C(C)=O)cc1CSc1nnc(Nc2ccccc2C)s1 | 22.8% (inactive) | – | – | –
CN1CCS/C1=C/C=C1\SC(=S)N(CC(=O)O)C1=O | 13.2% (inactive) | -4.93% | – | –
Cc1ccc(S(=O)(=O)N(CC(=O)NCCSc2ccccn2)c2cc(C)cc(C)c2)cc1 | -21.1% (inactive) | -8.96% | – | –
COC(=O)c1cc(C)sc1NC(=O)CC1Nc2ccccc2NC1=O (centres undefined) | – | -20.6% | – | 16.4 µM (active)
O=C(NCC1CC1)c1onc(CSc2nc3ccccc3[nH]2)c1C(=O)NCC1CC1 | – | -10.5% | – | 11.6 µM (active)
COCCNC(=O)c1c(N)n(/N=C/c2ccc(F)cc2)c2nc3ccccc3nc12 | 3.89% (inactive) | 21.5% | – | –
CCOC(=O)N1CCN(C(=O)CCCCCn2c(=S)[nH]c3ccsc3c2=O)CC1 | 14.1% (inactive) | 6.09% | – | –
COCCn1c(SCC(=O)c2c(N)n(C3CC3)c(=O)[nH]c2=O)nnc1-c1ccc(Cl)cc1 | 5.65% (inactive) | -5.22% | – | –
CC12CN3CCN(CC(C3)C1(O)CN1CCOCC1)C2 (centres undefined) | – | 0.875% | – | 4.61 µM (active)
CCOc1ncccc1C(=O)N(CC)CC(=O)NCc1ccc(F)cc1 | – | 4.96% | – | 3.66 µM (active)
